Screen size: about 360,000 compounds; about 1,100 (0.31%) were called active. The sample as a whole holds a higher share of actives than the screen did. A number with no mark means an inactive call. Cut-off read from the data, not from the text of the source: active = activation above about 7.5%; inactive = the rest.

The test deals with Methionine sulfoxide reductase A (Bos taurus). The experiment in a line: activation of methionine sulfoxide reductase A – biochemical, absorbance, bovine, HTS, primary screen (AID 602163).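 Note: 0% = vehicle and 100% = reference activator.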 The following applies: purified bovine MsrA, absorbance read-out; at 10.6 µM; hits give high values.
On to `CC1=NN(C(=O)Cc2ccc(C)cc2)C(O)(c2cccnc2)C1` (stereo not given), for which the activation is 0.86%.
Regarding `COc1ccc(S(=O)(=O)NC(=O)C2(C)CCN2C(=O)COc2ccc(Cl)cc2)cc1` (stereo not given), the activation is -2.84%.
Consider `CC1Oc2ccccc2N(Cc2cccnc2)C1=O` (stereo not given), for which the activation was -2.41%.
As to `N=c1c2c3c(sc2ncn1CCCN1CCOCC1)CCCCC3`, the activation was -6.06%.
In the case of `CCCCNC(=O)OCCSCCS(=O)(=O)c1ccc(Cl)cc1`, the activation is -0.48%.
The figure for `FC(F)(F)c1ccc(-n2cn[nH]c2=S)cc1` is 4.3%; for `CCc1ccc(NC(=O)CSc2nnc(-c3cnccn3)n2Cc2ccco2)cc1` it is 10.3% (active); for `O=C(c1ccco1)N1CCN(C(=S)Nc2cc(F)cc(F)c2)CC1` it is -6.94%.
In the case of `CC1(C)S[C@@H]2[C@H](NC(=O)COc3ccccc3)C(=O)N2C1C(=O)OCc1ccccc1` (stereo not given in full), the activation was 8.55% (active).
As for `COC(=O)c1scc(S(=O)(=O)C(C)(C)C)c1-n1cccc1`, the activation is -1.27%.
The result for `CCOC(=O)C(C)n1cnc2c(nnn2-c2cccc(OC)c2)c1=O` (stereo not given) reads -0.63%; that for `COc1ccc(C(CNC(=O)c2cccnc2SC)N2CCOCC2)cc1` (stereo not given), -1.39%; that for `O=c1[nH]snc1-c1c(Cl)cccc1Cl`, -0.32%.
With `CC(C)c1ccc(Nc2ncccc2C#N)cc1`, the activation was -0.47%.
The result for `O=C(OCC(=O)N1CCc2ccccc21)C1CCCN1S(=O)(=O)c1ccc(Cl)cc1` (stereo not given) reads -1.01%; that for `COc1ccc2cc(C(=O)C3CCCN(C(=O)c4sc(C)nc4C)C3)ccc2c1` (stereo not given), -0.96%.
The result for `Cc1[nH]c(C)c(S(=O)(=O)N2CCN(c3cccc(C(F)(F)F)c3)CC2)c1C(=O)N1CCCC1` reads -2.75%.
On to `CCN(CC(=O)Nc1ccccc1OC)C(=O)Cn1cnc2ccccc2c1=O`, for which the activation is -6.89%.
The result for `COc1ccccc1CNC(=O)C1CCN(S(=O)(=O)c2ccc3c(c2)OCCO3)CC1` reads -2.2%; that for `Cn1nnnc1SCC(=O)N1CCN(Cc2ccccc2)CC1`, 10.8% (active).
The figure for `CCC(C)CCN1CCN=C1N(C)C` (stereo not given) is -6.93%; for `CCN(/N=C/c1ccc(N(C)C)cc1)c1nc2ccccc2[nH]1` it is -3.63%; for `COc1cc(F)c(C2=CC(=O)CC(C)(C)C2)cc1F` it is -3.81%.
The result for `COc1cccc(/C=C/C(=O)OCC(=O)N2CCN(c3ccccc3)CC2)c1` reads -1.19%; that for `COc1cc(OC)c(C(=O)NCc2ccc3c(c2)OCO3)cc1OC`, 9.15% (active); that for `CC1CCc2[nH]c3ccc(C(=O)N(C)CC(=O)Nc4cccc(F)c4)cc3c2C1` (stereo not given), -0.36%.
In the case of `CCN(CC)CCCC(C)n1c2nc(=O)[nH]c(=O)c-2nc2cc(Cl)ccc21` (stereo not given), the activation was 11.7% (active).
`Cn1nnnc1SCC(=O)Nc1cccc(S(=O)(=O)N2CCCCC2)c1`: the activation is -4.48%.
The figure for `COC(=O)c1ccccc1NC(=O)C1(S(=O)(=O)c2ccc(Cl)cc2)CC1` is -4.86%; for `O=C(NCc1ccccc1)C1c2ccccc2OCC(=O)N1C1CC1` (stereo not given) it is 8.21% (active).
The figure for `O=C(Cc1ccc(F)cc1)NC1CCCC1` is -5.09%; for `CSc1ccc(Cl)c(C(=O)OCC(=O)N2CC(C)OC(C)C2)c1` (stereo not given) it is 1.67%; for `COCC(=O)Nc1c(I)c(C(=O)NCC(O)CO)c(I)c(C(=O)N(C)CC(O)CO)c1I` (stereo not given) it is -1.2%.
On to `COc1ccc(C(=O)NCC2CCCO2)cc1S(=O)(=O)NCc1ccc(Cl)cc1` (stereo not given), for which the activation was -6%.
The result for `Cn1sc(NC(=O)c2ccccc2)nc1=O` reads 14.9% (active); that for `Cc1ccc(SCC(=O)c2cc(C)c(OC(=S)N(C)C)c(C)c2)cc1`, 1.83%; that for `COc1cc(NC(=O)COC(=O)c2ccc([N+](=O)[O-])s2)cc(OC)c1OC`, 10.6% (active).
For the compound `Cc1ccc(NC(=O)C2CC2c2ccccc2)cc1` (stereo not given), the activation is 1.6%.
The figure for `O=C(c1ccco1)N1CCN(Cc2cccc(C(F)(F)F)c2)CC1` is 7.76% (active); for `CC(C)Cn1cnc2c(SCc3ccc(Cl)cc3)nc(N)nc21` it is -1.84%; for `CCOCCCNCc1ccc(OCc2ccc(F)cc2)c(OC)c1` it is -0.52%.
The result for `Cn1nnnc1SCC(=O)N1CCN(C(c2ccccc2)c2ccccc2)CC1` reads -4.74%; that for `COc1cc(NC(=O)COC(=O)c2cnc(C)cn2)c(C)cc1[N+](=O)[O-]`, -4.41%.
The figure for `CN1CCN(c2ccc3c(c2)OC[C@H](Cc2ccccc2)NS3(=O)=O)CC1` is -2%.
As for `Nc1cc(OC(=O)c2ccccc2Br)nn1S(=O)(=O)c1ccccc1`, the activation is -3.8%.
Regarding `Nc1ccn(C2CC(O)C(CO)O2)c(=O)n1` (stereo not given), the activation is -1.31%.
The figure for `CC(=O)c1ccc(-n2nnnc2SCC(=O)N2CCN(C(=O)c3ccco3)CC2)cc1` is -6.56%; for `COc1ccc(S(=O)(=O)N2CCOCC2)cc1NC(=O)Cc1coc2cc(C)ccc12` it is -1.58%; for `CN1c2ccc(C=O)c3c(C=O)ccc(c23)N(C)C1(C)C` it is 9.27% (active).
The figure for `Nc1[nH]c(=S)nc2nc(-c3ccccc3)c(-c3ccccc3)nc12` is 4.05%.
Consider `COc1cccc(CNCCc2c[nH]c3ccccc23)c1OCc1ccccc1F`, for which the activation was 7.97% (active).
The figure for `Cc1cc(OCc2cc(C(=O)NCc3cc(C(C)C)no3)no2)cc(C)c1Cl` is -8.01%; for `Cc1ccccc1NC(=O)c1nn(-c2ccc(F)c(F)c2)ccc1=O` it is 0.66%; for `CSC1=NCCN1C(=O)Cc1cccc2ccccc12` it is -1.62%.
Take `O=C(NCCCN1CCOCC1)c1cnn2c(-c3ccccc3)cc(-c3ccccc3)nc12`: the activation is 0.61%.
`Cc1ccc(S(=O)(=O)N(CC(=O)NN=C2CCN(C)CC2)c2ccc(F)cc2)cc1`: the activation was -2.23%.
`C=CCn1c(SCC(=O)c2c(N)n(C)c(=O)n(C)c2=O)nc2sc(CC)cc2c1=O`: the activation was 8.63% (active).
For the compound `C=CCN1C(=O)C2(OCCCO2)c2cccc(Cl)c21`, the activation was -1.83%.
The result for `O=C(O)Cc1ccc(NC(=O)C2CCCCC2C(=O)O)cc1` (stereo not given) reads 8.45% (active); that for `CCOC(=O)c1cc(-c2sc(NC(=O)c3ccccc3)nc2C)n(CCO)n1`, -3.15%.
Consider `CCOc1ccc2[nH]c(=O)c(CN(CCCO)C(C)=O)cc2c1`, for which the activation was -0.13%.
In the case of `COc1ccccc1C(=O)Nc1ccc(OCC(=O)N2CCCCC2)cc1`, the activation was -2.88%.
Regarding `CCCCCCNC(=O)CSc1nccn1Cc1ccccc1`, the activation is -3.24%.
The figure for `Nc1c(NCCc2ccccc2)c2ccccc2oc1=O` is -3.29%; for `COC(=O)c1ccc(NC(=O)CSc2nnc(Cc3cccn3C)n2-c2ccc(F)cc2)cc1` it is -0.87%; for `COc1cc(C(=O)OCC(=O)NC23CC4CC(CC(C4)C2)C3)cc(OC)c1OC` it is -1.08%.
With `CCCN(CC(=O)Nc1ccccc1C)C(=O)c1cc(=O)[nH]c2ccccc12`, the activation is -8.69%.
The result for `Cc1ccc(S(=O)(=O)N2CCC(C(=O)N3CCCCCCC3)CC2)cc1` reads -4.45%; that for `O=C(Nc1ccc2c(c1)C(=O)OC2)Nc1cccc2ccccc12`, -5.72%.
The result for `Cc1noc(NS(=O)(=O)c2ccc(NC(=O)C34CCC(CC3)C4)cc2)c1C` reads 7.83% (active); that for `CCOC(=O)C1CCN(C(=O)C2CCN(S(=O)(=O)c3c(C)noc3C)CC2)CC1`, -0.14%; that for `CCOC(=O)C1CCN(C(=O)c2cccc(S(=O)(=O)N(CC)c3ccccc3)c2)CC1`, -8.63%.
As to `COc1ccc(C(=O)OCC(=O)c2ccc(C)c(S(=O)(=O)N3CCOCC3)c2)cc1OC`, the activation is -4.43%.
The figure for `O=C(CN1CCN(c2ccc(O)cc2)CC1)Nc1ccc(-c2ccccc2)cc1` is -3.19%; for `O=C1Oc2ccccc2C(=O)/C1=C/c1ccccc1O` it is -0.91%.

Source of the values: PubChem BioAssay AID602163 (The Scripps Research Institute Molecular Screening Center, 2012).
